# Measurements reported in PubChem BioAssay AID2284169 (EPA ToxCast).
# Calls of active or inactive are those of the source. How the source made its calls: active means hit-call score of the fitted dose curve at least 0.9, where 1 is the maximum; inactive means score below 0.9.
# Biological target: human Opioid Receptor NOP (ORL1) Agonism, OPRL1 (gene 4987) (UniProt P41146)
# Assay: ERF_FR_GPCR_hOPRL1: Eurofins (ERF) G Protein-Coupled Receptor (GPCR) Radioligand Binding LeadHunter Assay for human Opioid Receptor NOP (ORL1) Agonism
# Description: ERF_FR_GPCR_hOPRL1 is a biochemical, single-readout assay that uses extracted gene-proteins in a cell-free assay. Measurements were taken 1 hour after chemical dosing in a 96-well plate. See NOP (ORL1) Human Opioid GPCR Binding (Agonist Radioligand) Assay, Cerep.ERF_FR_GPCR_hOPRL1 is an assay component calculated from the ERF_FR_GPCR_hOPRL1 assay. It is designed to measure radioligand binding using a type of binding reporter as detected by scintillation counting with radiometry technology.Data from the assay component ERF_FR_GPCR_hOPRL1 was analyzed at the assay endpoint, ERF_FR_GPCR_hOPRL1, in the positive analysis fitting direction relative to DMSO as the negative control and baseline of activity. Using a type of binding reporter, gain-of-signal activity can be used to understand changes in binding as they relate to gene OPRL1. To generalize the intended target to other relatable targets, this assay endpoint is annotated to the gpcr intended target family, where the subfamily is opioid.
# Human cells are incubated for 60 minutes at room temprature with [3H]nociceptin ligand (0.1 nM) and Nociceptin as control inhibitor. Test Sample Requirements: Minimum for 1) Screen: 60 ul of 10 mM stock -OR- 1 mg (pre-weighed) for 10 uM final testing. 2) Dose Response: 90 ul of 10 mM stock -OR- 1 mg (pre-weighed) for a top concentration at 10 uM.
# Chain of human Opioid Receptor NOP (ORL1) Agonism, OPRL1 (gene 4987) (P41146 whole entry, looked up): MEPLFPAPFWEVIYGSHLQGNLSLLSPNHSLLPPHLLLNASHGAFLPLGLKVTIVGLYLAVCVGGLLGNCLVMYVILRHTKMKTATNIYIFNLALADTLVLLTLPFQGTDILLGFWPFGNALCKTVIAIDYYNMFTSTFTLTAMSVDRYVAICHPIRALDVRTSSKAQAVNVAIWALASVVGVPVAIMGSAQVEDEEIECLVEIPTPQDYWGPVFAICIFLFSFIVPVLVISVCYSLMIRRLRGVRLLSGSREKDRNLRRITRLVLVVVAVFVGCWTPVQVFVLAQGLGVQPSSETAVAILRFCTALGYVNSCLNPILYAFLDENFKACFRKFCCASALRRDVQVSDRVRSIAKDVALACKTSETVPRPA
Compound,outcome,AC50
COc1cc(CCC(=O)CC(=O)CCc2ccc(O)c(OC)c2)ccc1O,inactive,
COc1cc(/C=C/C(=O)CC(=O)/C=C/c2ccc(O)c(OC)c2)ccc1O,,5 µM (active)
CCCCC[C@H](O)CC(=O)CCc1ccc(O)c(OC)c1,inactive,
O=C(/C=C/c1ccc(O)cc1)CC(=O)/C=C/c1ccc(O)cc1,,3.86 µM (active)
